Measurements reported in PubChem BioAssay AID2156 (Johns Hopkins Ion Channel Center, 2009).
Among all 310,000 compounds or so, about 3,400 (1.1%) were called active.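 The calls were made as follows: active = fluorescence ratio B-score at most minus 3 library SDs, with starting brightness B-score within 2 library SDs (cut at about -5.5 in these data); inactive = the rest, inconclusive results apart.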 What follows is part of a selection rich in actives, with near analogues and random picks from the rest.

target: Potassium voltage-gated channel subfamily KQT member 2 (Rattus norvegicus) (UniProt O88943); experiment: KCNQ2 channel blockers in CHO-K1 cells – cell-based, FluxOR thallium flux, B-score, primary screen (AID 2156); details: 20 min, at 10 µM; hits give low values
Sequence (O88943 whole entry, looked up): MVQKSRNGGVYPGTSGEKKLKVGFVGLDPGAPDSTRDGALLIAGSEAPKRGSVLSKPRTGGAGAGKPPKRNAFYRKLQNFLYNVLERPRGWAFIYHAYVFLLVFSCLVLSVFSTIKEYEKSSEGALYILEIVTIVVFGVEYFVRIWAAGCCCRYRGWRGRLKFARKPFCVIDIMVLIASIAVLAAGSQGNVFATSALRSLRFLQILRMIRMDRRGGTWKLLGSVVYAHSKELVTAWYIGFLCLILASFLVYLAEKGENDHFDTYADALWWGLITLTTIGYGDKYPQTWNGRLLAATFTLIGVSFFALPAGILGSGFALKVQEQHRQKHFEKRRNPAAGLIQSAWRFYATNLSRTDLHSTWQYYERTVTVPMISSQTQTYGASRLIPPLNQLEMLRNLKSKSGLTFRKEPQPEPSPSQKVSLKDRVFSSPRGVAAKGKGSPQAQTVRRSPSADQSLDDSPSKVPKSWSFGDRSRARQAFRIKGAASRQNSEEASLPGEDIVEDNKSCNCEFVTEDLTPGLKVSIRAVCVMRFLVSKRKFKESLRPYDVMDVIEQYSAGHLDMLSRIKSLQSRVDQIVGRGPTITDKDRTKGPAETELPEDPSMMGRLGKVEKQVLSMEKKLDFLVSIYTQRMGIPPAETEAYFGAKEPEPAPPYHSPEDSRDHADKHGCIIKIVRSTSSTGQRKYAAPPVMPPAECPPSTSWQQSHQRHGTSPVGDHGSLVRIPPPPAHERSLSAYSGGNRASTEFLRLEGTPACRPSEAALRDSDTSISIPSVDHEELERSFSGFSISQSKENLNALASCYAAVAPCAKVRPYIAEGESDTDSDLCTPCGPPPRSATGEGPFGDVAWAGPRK

Row | Structure (SMILES) | B-score
1 | C=CCOC(=O)C1=C(C)NC(SCC(=O)OCC)=C(C#N)C1c1ccc(C)cc1 (configuration not stated) | -6.37 (active)
2 | CCOC(=O)CSc1nc2c(c(=O)n(C)c(=O)n2C)n1Cc1ccccc1F | inactive
3 | COc1cccc(COc2ccc(N(C)S(=O)(=O)c3ccccc3)cc2)c1 | -8.25 (active)
4 | C=CCOC(=O)C1=C(C)OC(N)=C(C#N)C1c1ccc(F)cc1 (configuration not stated) | inactive
5 | CCOC(=O)c1c(NC(=O)Cn2nc(C(F)(F)F)cc2C)sc2c1CCC2 | -0.09 (inactive)
6 | CCOc1cc(/C=N/NC(=O)c2cccc(S(=O)(=O)N3CCOCC3)c2)ccc1OCC(=O)N(C)C | -0.36 (inactive)
7 | COc1ccc(C2=NOC(Cn3nc(C(=O)NCc4ccc5c(c4)OCO5)cc3-c3ccccc3)C2)cc1 (configuration not stated) | -2.37 (inactive)
8 | CCCC(=O)Nc1ccc(Cl)c(NC(=O)c2ccc(Br)o2)c1 | inactive
9 | CC(OC(=O)CCCc1c[nH]c2ccccc12)C(=O)Nc1ccc(S(N)(=O)=O)cc1 (configuration not stated) | -1.39 (inactive)
10 | CCOc1cc(N2CCOCC2)c(OCC)cc1NC(=O)c1ccc(C)s1 | -6.48 (active)
11 | CCc1ccc(C(=O)NC(=S)Nc2ccccc2N2CCOCC2)cc1 | -5.43 (inactive)
12 | COCCN(C(=O)COC(=O)Cc1cccc(OC)c1)c1c(N)n(Cc2ccccc2)c(=O)[nH]c1=O | inactive
13 | COc1ccc(-c2cc(C(=O)Nc3ccccc3O)c3ccccc3n2)cc1 | -1.2 (inactive)
14 | COc1cc(C(=O)NCC(=O)NCCSc2ccc(Br)cc2)cc(OC)c1OC | inactive
15 | COc1ccccc1CCC(=O)NNC(=O)c1ccncc1 | -1.15 (inactive)
16 | Cc1ccccc1NC(=O)NCC1CCN(Cc2cccc(Cl)c2)CC1 | inactive
17 | Cc1cccc(N=C2SC(C)CN2C(=O)CN2C(=O)NC3(CCCC3)C2=O)c1 (configuration not stated) | -1.04 (inactive)
18 | Cc1ccc(C2=N/C(=C\c3ccc(OS(=O)(=O)c4ccc(C)cc4)cc3)C(=O)O2)cc1 | -7.24 (active)
19 | CCOc1ccc(CN(Cc2ccco2)S(=O)(=O)c2ccc(-n3cnnn3)c(OC)c2)cc1 | inactive
20 | c1cnc(N2CCN(c3ccc4ccccc4n3)CC2)nc1 | -0.22 (inactive)
21 | COc1cc(C(O)c2nc3ccccc3n2C)cc(OC)c1OC (configuration not stated) | -0.53 (inactive)
22 | CC(C)NC(=O)c1ccc(Cl)cc1Cl | inactive
23 | COc1ccccc1NC(=O)c1cc(Cl)nc2ccccc12 | -4.22 (inactive)

Row | Structure (SMILES) | B-score
24 | CC1C(=O)N2CCCc3cc(S(=O)(=O)NCc4ccc(F)cc4)cc1c32 (configuration not stated) | inactive
25 | CC1(C)Cc2ccccc2/C(=C/C(=O)c2ccccc2)N1 | -5.67 (active)
26 | COc1ccc(S(=O)(=O)NCCCc2ccccc2)cc1 | inactive
27 | CC(C)(C)Oc1ncc(Br)c(OC(C)(C)C)n1 | inactive
28 | Cc1cc(C)c2[nH]c(=O)c(C(c3nnnn3Cc3ccc4c(c3)OCO4)N3CCCC3)cc2c1 (configuration not stated) | -6.38 (active)
29 | CC(=O)Nc1cccc(OCC(=O)/C=C2\N(C)c3ccccc3C2(C)C)c1 | -6.18 (active)
30 | Fc1cccc(Cl)c1CSc1ccc(-c2ccco2)nn1 | -0.68 (inactive)
31 | COc1ccc(CN(C)C(C)C(=O)NC2CCCc3ccccc32)cc1 (configuration not stated) | -6.8 (active)
32 | C=CCn1c(SCc2c(C)noc2C)nc2sc3c(c2c1=O)CCC(C)C3 (configuration not stated) | -3.13 (inactive)
33 | COc1ccc(C(CNC(=O)COc2ccccc2OC)N2CCCCC2)cc1 (configuration not stated) | inactive
34 | CCS(=O)(=O)c1cc([N+](=O)[O-])c(Sc2ccccc2N)s1 | inactive
35 | COc1ccc2sc(N(CCCN(C)C)C(=O)c3ccc(S(=O)(=O)N(C)C4CCCCC4)cc3)nc2c1 | inactive
36 | COc1ccccc1-c1nc(SC)n[nH]1 | -0.1 (inactive)
37 | O=C(NCc1ccccc1)C(c1ccccc1)N(C(=O)c1csnn1)c1ccc(F)cc1 (configuration not stated) | -1.89 (inactive)
38 | COc1cccc(CNc2nc3nc4c(c(=O)n3[nH]2)CCC4)c1 | inactive
39 | COc1ccccc1CCNC(=O)CN1C(=O)NC2(CCCC2)C1=O | inactive
40 | COCCn1c(SC(C)C(=O)NC2CC2)nnc1-c1cccc(C)c1 (configuration not stated) | inactive
41 | CC(Oc1cccc(Cl)c1)C(=O)Nc1ccc(S(=O)(=O)Nc2ncccn2)cc1 (configuration not stated) | inactive
42 | COc1ccc(C2CC(c3cccs3)=NN2C(=O)COC(=O)c2cc3ccccc3cc2O)cc1OC (configuration not stated) | inactive
43 | Cc1ccc(C(=O)CSc2ccccc2C(=O)O)cc1 | inactive
44 | Cc1ccc(Cc2nnc(SCC(=O)Nc3ccccc3C)[nH]c2=O)cc1 | inactive
45 | Clc1ccc(CSc2nnc(/C=C/c3ccccc3)o2)c(Cl)c1 | -5.38 (inactive)
46 | Nc1c(C(=O)Nc2ccc3c(c2)OCCO3)nnn1Cc1ccccc1 | -0.47 (inactive)

Row | Structure (SMILES) | B-score
47 | O=C(NCc1ccccc1)C1=C[C@@H](c2ccc(C(F)(F)F)cc2)C[C@@H](OCc2ccc(CO)cc2)O1 | -7.51 (active)
48 | CC1CN(C(=O)COC(=O)c2cccc(NS(=O)(=O)c3ccccc3)c2)CC(C)O1 (configuration not stated) | inactive
49 | CCN(C(=O)CSc1nnnn1-c1ccccc1OC)C1CCS(=O)(=O)C1 (configuration not stated) | -0.06 (inactive)
50 | Cc1cc(OCCCN2CCN(Cc3ccccc3)CC2)ccc1[N+](=O)[O-] | inactive
51 | O=C(c1ccc(Cl)s1)N(Cc1nnc(-c2ccccc2Cl)o1)C1CC1 | -0.68 (inactive)
52 | COc1cc(/C=C/C(=O)N2CCc3ccccc3C2)cc(OC)c1OC | inactive
53 | CCOC(=O)c1c(NC(=O)C2(C)Cc3ccccc3C(=O)O2)sc2c1CCCC2 (configuration not stated) | -5.8 (active)
54 | CCCOc1ccc(C2c3c(oc4cc(C)c(C)cc4c3=O)C(=O)N2CCCN2CCOCC2)cc1 (configuration not stated) | -0.39 (inactive)
55 | CCN(CC(=O)Nc1cc(Cl)ccc1C)C(=O)CN1C(=O)NC2(CCCC2)C1=O | -0.62 (inactive)
56 | CC1=NNC(=O)C1Cc1c(Cl)cccc1Cl (configuration not stated) | inactive
57 | CCOc1ccc(CN(Cc2ccco2)C(c2cccs2)c2nnnn2C(C)(C)C)cc1 (configuration not stated) | -6.35 (active)
58 | CCOc1ccc(NC(=O)N(CCC(C)C)C(C)c2ccco2)cc1 (configuration not stated) | -2.46 (inactive)
59 | COc1ccc(N2CC(NS(=O)(=O)c3ccc4ccccc4c3)CC2=O)cc1 (configuration not stated) | -0.16 (inactive)
60 | COc1ccccc1NC(=O)[C@H](COCc1ccccc1)NC(=O)OC(C)(C)C | -6.32 (active)
61 | Cc1ccc2nnn(Cc3cccc(C(C)(C)C)c3O)c2c1 | -2.09 (inactive)
62 | O=C(c1cc(C(=O)N2CCN(c3ccc(F)cc3)CC2)cc([N+](=O)[O-])c1)N1CCN(c2ccc(F)cc2)CC1 | -5.93 (active)
63 | FC(F)(F)c1ccc2c3n(nc2c1)CCN=C3c1ccc(Cl)cc1 | inactive
64 | COc1cccc(N2CC(C(=O)NCc3n[nH]c(=O)c4ccccc34)CC2=O)c1 (configuration not stated) | inactive
65 | Cc1cccc(OCC(=O)NCCCNC(=O)c2ccccn2)c1 | -0.01 (inactive)
66 | CNS(=O)(=O)c1cccc(C(=O)NC2CCCc3ccccc32)c1 (configuration not stated) | -2.62 (inactive)
67 | CC(=O)N1CCN(C(=O)c2cc(-c3ccc(C)o3)nc3ccccc23)CC1 | inactive
68 | O=C(COC(=O)c1ccccc1Br)Nc1nnc(-c2ccccc2)o1 | -0.06 (inactive)
69 | Cc1cc(CNC(=O)c2cccc([N+](=O)[O-])c2)c2ccccc2n1 | inactive

Row | Structure (SMILES) | B-score
70 | O=C1[C@H]2[C@@H](c3ccc(F)cc3)N3C(=O)N(c4ccc(C(F)(F)F)cc4)C(=O)[C@@]3(Cc3ccccc3)[C@H]2C(=O)N1C1CCCCC1 | -0.02 (inactive)
71 | O=C(NCCS(=O)(=O)N1CCN(c2ccc(F)cc2)CC1)c1ccc2c(c1)OCO2 | inactive
72 | O=C(NCC1CCCO1)c1cc2c([nH]c3ccccc32)c(-c2ccc(F)cc2)n1 (configuration not stated) | -8.97 (active)
73 | O=C(COc1ccccc1Cl)Nc1ccccc1C(=O)NC1CC1 | inactive
74 | COc1cc(NC(=O)CSC(=S)N2CCCC2)c(OC)cc1Cl | inactive
75 | CCOC(=O)c1c(C)[nH]c(C(=O)OCC(=O)c2ccc(OC)cc2OC)c1C | -0.07 (inactive)
76 | Cc1cc2oc3ccc(NCCC4CCCN4C)cc3c(=O)c2cc1C (configuration not stated) | -6.02 (active)
77 | COC(=O)c1ccc(N2CCOCC2)c(NC(=O)c2ccc(Br)o2)c1 | inactive
78 | COc1cc(-c2n[nH]c(=S)n2Cc2ccccc2)cc(OC)c1OC | -0.07 (inactive)
79 | CCOC(=O)C1CCN(C(=O)Nc2ccc(C)c(Cl)c2)CC1 | inactive
80 | CCOC(=O)N1CCN(C(=O)c2nn(-c3ccc(C)cc3)c(=O)c3c2c2ccccc2n3C)CC1 | inactive
81 | Cc1ccc(C(=O)c2c(NC(=O)c3ccccc3)sc(C)c2C)cc1 | -7.48 (active)
82 | CC(NC(=S)NNS(=O)(=O)c1ccc(C(C)(C)C)cc1)c1ccccc1 (configuration not stated) | -10.4 (active)
83 | CCN(CC)c1ccc(S(=O)(=O)N2CCCCC2)cc1NC(=O)C1=COCCO1 | -0.93 (inactive)
84 | CCCn1nc(C(=O)NNC(=O)CSCC(=O)Nc2cc(C)on2)c2ccccc2c1=O | -2.13 (inactive)
85 | COc1cccc(N2CC(NS(=O)(=O)c3cccs3)CC2=O)c1 (configuration not stated) | inactive
86 | Cc1ccccc1N1CCN(CC(=O)NCc2ccc(Cl)cc2)CC1 | -8.15 (active)
87 | CCOc1ccc(S(=O)(=O)Nc2ccc(C(=O)NCCCN3CCCC3=O)cc2)cc1 | inactive
88 | COc1cc(OC)cc(C(=O)NNC(=O)CNC(=O)c2ccc(Br)o2)c1 | -1.49 (inactive)
89 | Cc1ccc(NC(=O)CSCC(=O)Nc2sccc2C#N)cc1 | -0.08 (inactive)
90 | Cn1ccsc1=NC(=O)c1cc(S(=O)(=O)N2CCOCC2)ccc1Cl | -2.45 (inactive)
91 | COc1ccccc1NS(=O)(=O)c1ccc(C(=O)N2CCN(c3ccccc3O)CC2)cc1 | inactive
92 | CCN1C(=O)/C(=c2\s/c(=C3\Sc4ccccc4N3C)c(=O)n2C)N(C)C1=S | inactive
